Laboratory results published in PubChem BioAssay (NCI).
This is part of a sample that, as a whole, favours compounds with a hit. Of some 79,000 tested, about 15% had one in any assay. Values without a mark were called inactive. The source made the active and inactive calls. No stated cut-off is given here; in the data, active means growth inhibition above about 70%; inactive means the rest.

Assay: NCI Yeast Anticancer Drug Screen. Data for the rad50 strain (AID 155);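 further: 0% = growth of vehicle-only cultures of the same strain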
Details: S. cerevisiae rad50 strain growth inhibition; at 50.0 µM; stronger effect = higher value
Outline: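 Inhibition values express reduced yeast growth in compound-treated cultures relative to vehicle-treated controls.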
With `CCCCC1CC(c2ccc(Cl)cc2)=NO1` (stereo not given) the growth inhibition was 26.9%. Work on `OC1C(O)C2CC1C1C2C2(Cl)CC1(Cl)C(Cl)=C2Cl` (stereo not given) yielded a growth inhibition of 7.6%. With `BrCCC[n+]1ccc2ccccc2c1-c1nccc2ccccc12` the growth inhibition was 50.7%. `CCOC(=O)c1ccc(NC(=O)Nc2cc(Cl)ccc2OC)cc1` showed a growth inhibition of 4%. `CC1(C)CC(C(N)=O)C(=O)O1` (stereo not given) showed a growth inhibition of -17.4%. In the case of `CCCCCCCN(CCCCCCC)CC(O)c1c(OC)c2ccccc2c2ccccc12` (stereo not given), the growth inhibition is reported as 94.8% (active). `C/C=C/C(=O)Oc1ccccc1/C=C/C(=O)CCCCCC` showed a growth inhibition of 15.2%. With `CCCCCCCCCCCCCCCCCCOC(=O)c1cccnc1` the growth inhibition was 23.1%. Compound `O=NNc1ccc(Sc2ccccc2)cn1` has a growth inhibition of 6.8%. `CCOC(=O)C(=O)Cc1ccccn1` showed a growth inhibition of -0.7%. `CCNC(=O)c1ccccc1C(=O)c1ccccc1` showed a growth inhibition of -4.55%. With `CCOc1ncc(C(O)c2ccc(F)cc2)c(OCC)n1` (stereo not given) the growth inhibition was 17.1%. Work on `CCOC(=O)Nc1cccc(Cl)c1` yielded a growth inhibition of 10.9%. In the case of `COc1ccc(-c2c3nc(c(-c4ccc(OC)cc4)c4[n-]c(c(-c5ccc(OC)cc5)c5nc(c(-c6ccc(OC)cc6)c6[n-]c2c2ccccc62)-c2ccccc2-5)c2ccccc42)-c2ccccc2-3)cc1.[Zn+2]`, the growth inhibition is reported as -21.1%. `COc1ccc(C(CN)c2ccc(N)cc2)cc1` (stereo not given) showed a growth inhibition of 8.8%. With `Cc1ccc(-c2cn3c(nc4ccccc43)c(-c3ccccc3)n2)cc1` the growth inhibition was -25.6%. Work on `COc1ccc(/C=[N+](\[O-])[C@H](COCc2ccccc2)c2ccccc2)cc1` yielded a growth inhibition of 18.4%. For `COc1ccc(C)c2c1CCCC2`, the growth inhibition was -8.6%. With `CCOC(=O)/N=c1/nc(N(C)C)ss1` the growth inhibition was -18.9%. Compound `O=C1OC(c2ccccc2)=N/C1=C/c1c(-c2ccccc2)c(-c2ccccc2)c2n1CCC2` has a growth inhibition of 21.9%. In the case of `Nc1ccccc1C(=O)ONC(=O)c1ccccc1`, the growth inhibition is reported as 99.5% (active). Compound `CCN(CC)S(=O)(=O)c1ccc(S(C)(=O)=O)cc1` has a growth inhibition of -19.8%. For `CC(C)CC(=O)c1ccc2ccccc2c1O`, the growth inhibition was -0.1%. For `O=S(O)OS(=O)O`, the growth inhibition was -5.95%. Work on `Cc1cccc(-c2nc(N)nc(N)n2)c1` yielded a growth inhibition of 11.8%. In the case of `C(=N\N1CCN(/N=C/c2ccc3ccccc3n2)CC1)/c1ccc2ccccc2n1`, the growth inhibition is reported as 38.1%. Work on `CN(C1CCCCC1)S(=O)(=O)c1ccc(N)cc1` yielded a growth inhibition of 7.65%. `C=CCC12CC(COc3ccccc3C(N)=O)OC1=Nc1ccccc1NC2=O` (stereo not given) showed a growth inhibition of 0.55%. `COc1ccccc1NC(=O)CC(=O)n1nc(-c2ccccc2)c(N=Nc2ccccc2[N+](=O)[O-])c1-c1ccccc1` showed a growth inhibition of -0.4%. With `Nc1nc(N)c2nc(-c3ccc(N(CCO)CCO)cc3)c(N)nc2n1` the growth inhibition was -13.1%. For `CCOC(=O)/C(I)=C/c1cc(OC)c(OC)c(OC)c1`, the growth inhibition was -2.2%. Work on `CCCCOCCOCCOS(=O)(=O)c1ccc(C)cc1` yielded a growth inhibition of 11.1%. `COC1(OC)CC2OC1C1N=NN(C(=O)OC(C)(C)C)C21` (stereo not given) gave a growth inhibition of 28.1%. `COc1ccc(C2(C)OCCCC2([NH-])C[NH-])cc1.[Cl][Pt+2][Cl]` (stereo not given) showed a growth inhibition of 10.9%. Compound `COC(=O)/C=C/c1ccccc1` has a growth inhibition of 17.4%. `Cn1cc(C(=O)C2CCCCC2)ccc1=O` showed a growth inhibition of -4.6%. With `O=Cc1cc2ccccc2c2ccccc12` the growth inhibition was -23.2%. Compound `CCCC1=C(c2ccc(OC)cc2)Cc2cc(OC)ccc21` has a growth inhibition of -14.9%. Work on `O=C(NCCCCCCNC(=O)C1CCCNC1)C1CCCNC1` (stereo not given) yielded a growth inhibition of 19.1%. Work on `CC(C)NC(N)=O` yielded a growth inhibition of 29.8%.

Assay: NCI Yeast Anticancer Drug Screen. Data for the mec2-1 strain (AID 157)
Details: S. cerevisiae mec2-1 strain, at 50.0 µM, stronger effect = higher value
Outline: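 Vehicle-treated cultures served as reference for growth inhibition of compound-exposed mec2-1 yeast.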
`CCCCC1CC(c2ccc(Cl)cc2)=NO1` (stereo not given) gave a growth inhibition of -7%. `OC1C(O)C2CC1C1C2C2(Cl)CC1(Cl)C(Cl)=C2Cl` (stereo not given) gave a growth inhibition of -1.55%. With `BrCCC[n+]1ccc2ccccc2c1-c1nccc2ccccc12` the growth inhibition was 16.1%. For `CCOC(=O)c1ccc(NC(=O)Nc2cc(Cl)ccc2OC)cc1`, the growth inhibition was 46.1%. In the case of `CC1(C)CC(C(N)=O)C(=O)O1` (stereo not given), the growth inhibition is reported as -4.15%. `CCCCCCCN(CCCCCCC)CC(O)c1c(OC)c2ccccc2c2ccccc12` (stereo not given) gave a growth inhibition of 34.4%. For `C/C=C/C(=O)Oc1ccccc1/C=C/C(=O)CCCCCC`, the growth inhibition was 11.1%. Work on `CCCCCCCCCCCCCCCCCCOC(=O)c1cccnc1` yielded a growth inhibition of 10.3%. `O=NNc1ccc(Sc2ccccc2)cn1` gave a growth inhibition of -9.2%. `CCOC(=O)C(=O)Cc1ccccn1` gave a growth inhibition of -6.55%. In the case of `CCNC(=O)c1ccccc1C(=O)c1ccccc1`, the growth inhibition is reported as 1.2%. With `CCOc1ncc(C(O)c2ccc(F)cc2)c(OCC)n1` (stereo not given) the growth inhibition was -3.95%. `CCOC(=O)Nc1cccc(Cl)c1` gave a growth inhibition of -2.45%. Work on `COc1ccc(-c2c3nc(c(-c4ccc(OC)cc4)c4[n-]c(c(-c5ccc(OC)cc5)c5nc(c(-c6ccc(OC)cc6)c6[n-]c2c2ccccc62)-c2ccccc2-5)c2ccccc42)-c2ccccc2-3)cc1.[Zn+2]` yielded a growth inhibition of -18.7%. Work on `COc1ccc(C(CN)c2ccc(N)cc2)cc1` (stereo not given) yielded a growth inhibition of 10.7%. For `Cc1ccc(-c2cn3c(nc4ccccc43)c(-c3ccccc3)n2)cc1`, the growth inhibition was -26.9%. With `COc1ccc(/C=[N+](\[O-])[C@H](COCc2ccccc2)c2ccccc2)cc1` the growth inhibition was -18.3%. In the case of `COc1ccc(C)c2c1CCCC2`, the growth inhibition is reported as 9.75%. `CCOC(=O)/N=c1/nc(N(C)C)ss1` showed a growth inhibition of -29.6%. In the case of `O=C1OC(c2ccccc2)=N/C1=C/c1c(-c2ccccc2)c(-c2ccccc2)c2n1CCC2`, the growth inhibition is reported as 9.75%. With `Nc1ccccc1C(=O)ONC(=O)c1ccccc1` the growth inhibition was 99.6% (active). `CCN(CC)S(=O)(=O)c1ccc(S(C)(=O)=O)cc1` showed a growth inhibition of -10.9%. `CC(C)CC(=O)c1ccc2ccccc2c1O` gave a growth inhibition of -17.1%. Compound `O=S(O)OS(=O)O` has a growth inhibition of -19.4%. With `Cc1cccc(-c2nc(N)nc(N)n2)c1` the growth inhibition was -9.45%. `C(=N\N1CCN(/N=C/c2ccc3ccccc3n2)CC1)/c1ccc2ccccc2n1` gave a growth inhibition of 13.1%. Compound `CN(C1CCCCC1)S(=O)(=O)c1ccc(N)cc1` has a growth inhibition of -3.35%. Work on `C=CCC12CC(COc3ccccc3C(N)=O)OC1=Nc1ccccc1NC2=O` (stereo not given) yielded a growth inhibition of 0.25%. With `COc1ccccc1NC(=O)CC(=O)n1nc(-c2ccccc2)c(N=Nc2ccccc2[N+](=O)[O-])c1-c1ccccc1` the growth inhibition was -15.5%. `Nc1nc(N)c2nc(-c3ccc(N(CCO)CCO)cc3)c(N)nc2n1` showed a growth inhibition of -14.8%. For `CCOC(=O)/C(I)=C/c1cc(OC)c(OC)c(OC)c1`, the growth inhibition was 15.5%. `CCCCOCCOCCOS(=O)(=O)c1ccc(C)cc1` showed a growth inhibition of 1.6%. With `COC1(OC)CC2OC1C1N=NN(C(=O)OC(C)(C)C)C21` (stereo not given) the growth inhibition was 13.3%. For `COc1ccc(C2(C)OCCCC2([NH-])C[NH-])cc1.[Cl][Pt+2][Cl]` (stereo not given), the growth inhibition was -3.15%. `COC(=O)/C=C/c1ccccc1` gave a growth inhibition of -14.3%. Compound `Cn1cc(C(=O)C2CCCCC2)ccc1=O` has a growth inhibition of -11.8%. Compound `O=Cc1cc2ccccc2c2ccccc12` has a growth inhibition of -24%. In the case of `CCCC1=C(c2ccc(OC)cc2)Cc2cc(OC)ccc21`, the growth inhibition is reported as -16.9%. `O=C(NCCCCCCNC(=O)C1CCCNC1)C1CCCNC1` (stereo not given) showed a growth inhibition of -11.7%. In the case of `CC(C)NC(N)=O`, the growth inhibition is reported as 16%.
